Source: PubChem BioAssay
LGR2 inh: blocks bursicon-induced cAMP signaling via Drosophila LGR2; inhibition, % at 9.99 µM; AID 720647; actives 0.35% (n = 380,000); HEK293 LGR2, CRE-luciferase, bursicon-stimulated, 4 h;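 active = drop in luminescence signal, shown as inhibition above about 50% in the replicate tests, limit read from the data, passing the limit was not always enough; inconclusive = probably only some replicates passing the limit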;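 also: agonist challenge used bursicon conditioned medium at about half maximal strength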
TROY signal inh: blocks TROY-dependent signaling in reporter cells. Q293 LMP1-TROYcd NF-kB luciferase reporter, 4 h. actives 0.98% (n = 360,000). inhibition, % at 10 µM;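 active = compounds whose plate-normalised and pattern-corrected inhibition of the luciferase reporter signal at the single screening dose is 50% or more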
EWS-Fli block: blocks EWS/Fli oncoprotein-driven transcription; inhibition, % at 12.6 µM; actives 0.67% (n = 350,000); A673 NR0B1-luciferase reporter, viability-normalised; AID 651661;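 active = mean inhibition of at least 50% after viability correction, with every replicate also passing that limit; inconclusive = mean reaches 50% but only one of two replicates passes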;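 also: firefly luciferase signal divided by Alamar Blue viability fluorescence both relative to DMSO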
TWEAK Fn14 block: TWEAK-Fn14 signaling inhibition; actives 2% (n = 360,000); TWEAK-stimulated Fn14 reporter cells, luciferase luminescence, 8 h; inhibition, % at 10 µM; in the data active = inhibition above about 50%
PAX8 inh HTS: inhibitors of PAX8 transcriptional activity in RMG-I cells; RMG-I TPO-luciferase reporter, SteadyGlo, 24 h; actives 1.2% (n = 360,000); inhibition, % at 12.6 µM;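 active = mean replicate inhibition at least 60% with every replicate also reaching 60%; inconclusive = only one of the two criteria is met; inactive = mean below 60% and not all replicates reaching 60%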;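 also: luciferase light reporting Pax8 driven TPO promoter activity; plate controls were median of neutral control wells for no effect and mitoxantrone controls for full effect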
LMP1 NFkB inh: Epstein-Barr LMP1 NF-kappaB reporter inhibition | inhibition, % at 12.5 µM | LMP1-induced NF-kappaB luciferase reporter cells, luminescence | actives 0.69% (n = 350,000); in the data active = inhibition above about 41%; inconclusive = no clear call, values can overlap the other calls;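 also: 0% = neutral control wells and 100% = reference inhibitor control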
The depositor's hits bear a star; u = inconclusive; x = no result given. The list is not random: actives were taken first. Their share in the collection is about 3.2%.

SMILES	LGR2 inh	TROY signal inh	EWS-Fli block	TWEAK Fn14 block	PAX8 inh HTS	LMP1 NFkB inh
N#C[C@H]1[C@H](c2ccc(C#Cc3ccccc3F)cc2)[C@H](CO)N1C(=O)C1CCCC1	104.2*	x	0.8	x	x	x
CCCCN=C1NN=C(c2ccc3c(c2)OCCO3)CS1	35.1	61.7*	-16.0	70.0*	-110.0	19.8
CC(C)NC(=O)Nc1ccc2c(c1)C(=O)N(C)[C@@H]1CC[C@H](CC(=O)NC3CCCCC3)O[C@@H]1CO2	9.0	x	-5.3	x	3.0	x
CCCNC(=O)C[C@@H]1CC[C@@H]2[C@@H](COc3ccc(NC(=O)C4CCCC4)cc3C(=O)N2C)O1	-13.9	x	1.4	x	0.4	x
O=C(C[C@@H]1CC[C@@H](NC(=O)c2cccnc2)[C@@H](CO)O1)NCCN1CCCCC1	-20.3	x	-0.8	x	7.9	x
Nc1c(-c2ccc(Cl)cc2)cnc2c(-c3ccc(F)cc3)cnn12	-121.4	36.7	-125.1	-16.3	-128.3	-63.6
CNC[C@H]1Oc2ccc(NC(=O)Nc3ccccc3)cc2CC(=O)N([C@@H](C)CO)C[C@H]1C	-3.1	x	4.0	x	3.5	x
C/C(=N\NC(=O)c1cccc2ccccc12)c1ccccn1	8.8	20.8	-31.9	101.5*	65.4*	34.0
OCC1OC(n2cnc3c(NCCc4ccccc4)ncnc32)C(O)C1O (stereo not drawn)	-38.5	-0.2	-24.5	-42.6	-21.7	7.0
CCCC(=O)Nc1ccc2c(c1)C(=O)N(C)[C@@H]1CC[C@@H](CC(=O)N3CCCCC3)O[C@@H]1CO2	-5.7	x	-0.5	x	-17.9	x
CN(C(=O)OC(C)(C)C)c1ccc(-c2nc3ccccc3s2)cc1	99.1*	89.0*	87.8*	103.5*	92.0*	80.8*
CCOc1ccc(C(C(=O)NCC2CCCO2)N(C(=O)c2snc(C(N)=O)c2N)c2cccc(F)c2)cc1 (stereo not drawn)	6.6	4.0	x	1.6	10.3	-1.5
O=[N+]([O-])c1ccc(O)c(C=NN2CCCCC2)c1	-7.2	-15.5	3.9	-19.8	-5.8	0.4
COc1ccc(NC(=O)Nc2ccc3c(c2)CC(=O)N([C@@H](C)CO)C[C@@H](C)[C@H](CN(C)Cc2ccccc2)O3)cc1	-8.1	x	-3.0	x	14.5	x
N#C[C@H]1[C@@H](c2ccc(C#Cc3ccccc3F)cc2)[C@H](CO)N1C(=O)C1CCCC1	5.5	x	32.3	x	x	x
CCCCCCCCC(c1nc2ccccc2[nH]1)N1CCN=C1c1cc2ccccc2[nH]1 (stereo not drawn)	79.7*	-5.4	38.0	12.9	27.1	x
CCOC(=O)CSC1=N/C(=C\c2cccnc2)C(=O)N1c1ccc(OC)cc1	3.6	7.4	x	-10.6	1.3	56.2*
Cc1cccc(-n2c3nc(=O)[nH]c(=O)c-3cc3cc([N+](=O)[O-])ccc32)c1	x	12.7	16.6	-37.0	6.6	14.4
CCc1ccc(C(=O)Nc2nc(C)cs2)s1	8.7	14.2	41.5	62.8*	-113.1	13.8
O=C(O)CSCC(=O)Nc1ccc(-c2nc3ccccc3s2)cc1	-19.3	42.3	-16.6	71.5*	-4.1	2.5
CCn1cc(C(=O)NC(=S)Nc2sc3c(c2C(=O)OC)CCCCCC3)cn1	7.9	70.8*	x	-18.9	4.2	-50.1
CCCOC(=O)CN1C(=O)c2ccccc2C1=O	x	x	x	81.7*	x	4.8
CO[C@H]1CN(C)C(=O)c2cc(NC(=O)C3CC3)ccc2OC[C@H](C)N(Cc2cccc(F)c2)C[C@@H]1C	5.6	x	11.7	x	17.2	x
CN1N=C(c2ccc(F)c(F)c2)CSC1=NCc1ccccc1	12.9	-8.1	-5.4	-1.2	-15.4	3.3
